# Reference: the supplement of paper PMC11732987, “Enantioselective OTUD7B fragment discovery through chemoproteomics screening and high-throughput optimisation” (Communications Chemistry, 2025)
# Unmarked numbers belong to inactive results.
# Assays:
# Test in all cases: log2 ratio of Biotin-Ahx-Ub-VS probe labelling (fragment/DMSO); higher = less target engagement (more negative = stronger competition), active = hit call of the paper (q ≤ 0.05, log2 ratio ≤ -1)
# Conditions in all cases: compound concentration: 200 uM; treatment time: 3 h
# OTUD6B = biological target: T1, OTUD6B (UniProt Q8N6M0)
# T1 sequence (whole entry): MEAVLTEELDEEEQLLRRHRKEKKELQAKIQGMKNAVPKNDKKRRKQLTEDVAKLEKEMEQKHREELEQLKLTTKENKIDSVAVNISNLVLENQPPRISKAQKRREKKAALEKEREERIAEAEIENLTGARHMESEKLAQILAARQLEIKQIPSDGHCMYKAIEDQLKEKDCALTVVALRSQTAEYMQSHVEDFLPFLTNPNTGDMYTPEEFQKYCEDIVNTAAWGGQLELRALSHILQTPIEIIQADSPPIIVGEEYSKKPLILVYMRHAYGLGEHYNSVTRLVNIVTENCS
# Outline: (§1)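 Triplicate samples of HEK293T lysate, 495 µg each, received fragment at 200 µM or vehicle for 3 h, followed by Biotin-Ahx-Ub-VS (0.5 µM final) for 1 h. After NeutrAvidin enrichment of labelled DUBs and LysC/trypsin digestion, peptides were run by diaPASEF LC-MS/MS. The values are average log2 fragment/vehicle ratios from global-median-normalised Spectronaut label-free quantities, tested by unpaired t-test on proteins having ≥2 unique peptides.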
# OTUD7B = biological target: T2, OTUD7B (UniProt Q6GQQ9)
# T2 sequence (whole entry): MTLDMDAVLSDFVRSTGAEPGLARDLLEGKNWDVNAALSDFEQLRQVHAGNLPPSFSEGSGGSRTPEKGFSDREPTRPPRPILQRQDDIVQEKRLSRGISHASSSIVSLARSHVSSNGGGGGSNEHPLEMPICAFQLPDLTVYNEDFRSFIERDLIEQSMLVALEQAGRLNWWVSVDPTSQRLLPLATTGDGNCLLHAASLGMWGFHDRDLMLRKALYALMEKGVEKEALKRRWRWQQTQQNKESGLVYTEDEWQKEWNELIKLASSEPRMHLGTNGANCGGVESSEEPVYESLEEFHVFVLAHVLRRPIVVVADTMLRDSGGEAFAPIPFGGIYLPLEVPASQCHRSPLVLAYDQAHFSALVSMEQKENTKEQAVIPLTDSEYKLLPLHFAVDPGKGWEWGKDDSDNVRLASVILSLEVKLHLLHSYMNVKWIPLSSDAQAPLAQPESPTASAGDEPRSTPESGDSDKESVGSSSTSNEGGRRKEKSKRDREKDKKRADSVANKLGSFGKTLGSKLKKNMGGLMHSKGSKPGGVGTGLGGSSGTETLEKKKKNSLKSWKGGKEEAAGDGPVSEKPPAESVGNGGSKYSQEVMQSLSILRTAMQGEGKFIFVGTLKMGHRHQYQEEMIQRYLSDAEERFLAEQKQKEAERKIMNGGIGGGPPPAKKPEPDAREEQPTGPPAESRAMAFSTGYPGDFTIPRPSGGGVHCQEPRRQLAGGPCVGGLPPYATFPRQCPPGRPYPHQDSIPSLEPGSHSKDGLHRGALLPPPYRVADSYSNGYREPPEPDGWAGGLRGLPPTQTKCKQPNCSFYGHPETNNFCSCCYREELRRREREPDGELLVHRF
# Outline: as §1
# PRPF8 = PRPF8 (UniProt Q6P2Q9)
# Outline: as §1
# PSMD7 = biological target: T3, PSMD7 (UniProt P51665)
# T3 sequence (whole entry): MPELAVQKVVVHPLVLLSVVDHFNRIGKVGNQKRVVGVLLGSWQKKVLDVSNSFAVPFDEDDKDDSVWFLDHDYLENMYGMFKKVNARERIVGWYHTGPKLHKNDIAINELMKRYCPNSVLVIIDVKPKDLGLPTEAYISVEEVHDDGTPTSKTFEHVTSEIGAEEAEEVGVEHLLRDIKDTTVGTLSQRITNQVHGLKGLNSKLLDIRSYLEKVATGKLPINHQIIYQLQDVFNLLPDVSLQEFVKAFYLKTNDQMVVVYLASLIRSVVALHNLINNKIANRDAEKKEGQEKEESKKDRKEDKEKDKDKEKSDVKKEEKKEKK
# Outline: as §1
# UCHL1 = UCHL1 (UniProt P09936)
# Sequence of UCHL1 (P09936 whole entry, looked up): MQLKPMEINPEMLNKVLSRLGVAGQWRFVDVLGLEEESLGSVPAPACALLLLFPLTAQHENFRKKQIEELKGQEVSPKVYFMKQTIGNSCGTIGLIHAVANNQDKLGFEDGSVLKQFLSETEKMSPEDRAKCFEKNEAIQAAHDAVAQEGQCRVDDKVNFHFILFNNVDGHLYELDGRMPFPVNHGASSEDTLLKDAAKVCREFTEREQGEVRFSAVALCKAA
# Outline: as §1
# UCHL3 = biological target: T4, UCHL3 (UniProt P15374)
# T4 sequence (whole entry): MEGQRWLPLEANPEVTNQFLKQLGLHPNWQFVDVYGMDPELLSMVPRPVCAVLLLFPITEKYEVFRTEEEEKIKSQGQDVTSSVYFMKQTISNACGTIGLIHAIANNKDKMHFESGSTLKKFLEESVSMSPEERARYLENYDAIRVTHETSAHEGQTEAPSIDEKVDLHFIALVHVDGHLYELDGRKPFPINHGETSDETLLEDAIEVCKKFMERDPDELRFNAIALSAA
# Outline: as §1
# UCHL5 = biological target: T5, UCHL5 (UniProt Q9Y5K5)
# T5 sequence (whole entry): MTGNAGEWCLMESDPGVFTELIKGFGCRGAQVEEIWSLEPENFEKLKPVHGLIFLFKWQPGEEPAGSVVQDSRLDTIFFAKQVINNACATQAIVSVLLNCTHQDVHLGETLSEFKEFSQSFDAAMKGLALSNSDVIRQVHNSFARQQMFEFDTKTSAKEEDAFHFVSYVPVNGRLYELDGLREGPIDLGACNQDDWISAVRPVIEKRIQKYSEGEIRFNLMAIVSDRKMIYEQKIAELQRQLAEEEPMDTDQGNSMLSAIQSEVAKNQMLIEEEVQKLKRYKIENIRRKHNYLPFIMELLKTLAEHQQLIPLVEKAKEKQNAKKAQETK
# Outline: as §1
# USP10 = USP10 (UniProt Q14694)
# Sequence of USP10 (Q14694 whole entry): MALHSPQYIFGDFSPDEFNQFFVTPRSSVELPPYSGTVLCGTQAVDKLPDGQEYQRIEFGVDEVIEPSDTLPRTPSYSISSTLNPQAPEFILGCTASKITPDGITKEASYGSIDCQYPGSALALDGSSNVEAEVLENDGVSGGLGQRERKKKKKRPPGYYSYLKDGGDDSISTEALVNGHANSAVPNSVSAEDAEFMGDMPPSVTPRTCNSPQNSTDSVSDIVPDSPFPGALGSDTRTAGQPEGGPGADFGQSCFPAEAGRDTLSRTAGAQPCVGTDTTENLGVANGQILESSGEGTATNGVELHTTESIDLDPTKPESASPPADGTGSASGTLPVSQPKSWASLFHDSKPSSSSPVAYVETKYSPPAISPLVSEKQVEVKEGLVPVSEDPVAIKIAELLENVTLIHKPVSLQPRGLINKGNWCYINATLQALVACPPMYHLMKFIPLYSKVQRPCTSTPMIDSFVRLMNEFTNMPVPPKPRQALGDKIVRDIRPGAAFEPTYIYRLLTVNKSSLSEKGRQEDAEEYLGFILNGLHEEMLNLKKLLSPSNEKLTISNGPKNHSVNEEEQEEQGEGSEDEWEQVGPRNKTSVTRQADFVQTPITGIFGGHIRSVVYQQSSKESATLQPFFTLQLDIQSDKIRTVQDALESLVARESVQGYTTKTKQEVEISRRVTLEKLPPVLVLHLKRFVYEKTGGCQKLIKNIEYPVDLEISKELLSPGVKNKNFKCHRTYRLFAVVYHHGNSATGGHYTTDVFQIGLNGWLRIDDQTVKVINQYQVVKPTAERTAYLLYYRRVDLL
# Outline: as §1
# USP15 = biological target: T6, USP15 (UniProt Q9Y4E8)
# T6 sequence (whole entry): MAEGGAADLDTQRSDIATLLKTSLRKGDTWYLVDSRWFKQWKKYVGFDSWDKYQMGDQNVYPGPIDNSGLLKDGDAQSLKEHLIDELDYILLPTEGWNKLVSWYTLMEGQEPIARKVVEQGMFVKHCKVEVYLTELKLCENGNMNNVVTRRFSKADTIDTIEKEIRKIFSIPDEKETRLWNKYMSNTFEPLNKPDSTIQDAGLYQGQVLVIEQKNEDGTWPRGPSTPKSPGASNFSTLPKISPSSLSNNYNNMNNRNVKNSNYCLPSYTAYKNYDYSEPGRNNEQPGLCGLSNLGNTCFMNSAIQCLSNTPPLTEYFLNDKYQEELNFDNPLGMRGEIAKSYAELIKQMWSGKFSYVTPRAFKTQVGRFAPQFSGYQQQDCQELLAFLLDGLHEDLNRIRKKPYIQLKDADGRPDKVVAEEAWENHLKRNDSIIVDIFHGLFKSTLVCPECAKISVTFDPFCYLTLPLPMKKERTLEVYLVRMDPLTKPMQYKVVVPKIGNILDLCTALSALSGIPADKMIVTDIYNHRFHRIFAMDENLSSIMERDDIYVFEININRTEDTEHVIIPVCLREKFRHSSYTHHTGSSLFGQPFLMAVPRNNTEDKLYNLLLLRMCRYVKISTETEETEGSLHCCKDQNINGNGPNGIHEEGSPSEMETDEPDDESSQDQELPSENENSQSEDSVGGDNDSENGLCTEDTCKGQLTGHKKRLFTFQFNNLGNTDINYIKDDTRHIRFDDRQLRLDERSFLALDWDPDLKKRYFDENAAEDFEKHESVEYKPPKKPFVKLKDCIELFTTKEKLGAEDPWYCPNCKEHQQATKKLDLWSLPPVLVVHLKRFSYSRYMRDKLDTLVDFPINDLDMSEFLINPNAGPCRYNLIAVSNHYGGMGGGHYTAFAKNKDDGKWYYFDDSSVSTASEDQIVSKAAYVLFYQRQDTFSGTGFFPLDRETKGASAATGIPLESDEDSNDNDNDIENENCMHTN
# Outline: as §1
# USP16 = USP16 (UniProt Q9Y5T5)
# Sequence of USP16 (Q9Y5T5 whole entry, looked up): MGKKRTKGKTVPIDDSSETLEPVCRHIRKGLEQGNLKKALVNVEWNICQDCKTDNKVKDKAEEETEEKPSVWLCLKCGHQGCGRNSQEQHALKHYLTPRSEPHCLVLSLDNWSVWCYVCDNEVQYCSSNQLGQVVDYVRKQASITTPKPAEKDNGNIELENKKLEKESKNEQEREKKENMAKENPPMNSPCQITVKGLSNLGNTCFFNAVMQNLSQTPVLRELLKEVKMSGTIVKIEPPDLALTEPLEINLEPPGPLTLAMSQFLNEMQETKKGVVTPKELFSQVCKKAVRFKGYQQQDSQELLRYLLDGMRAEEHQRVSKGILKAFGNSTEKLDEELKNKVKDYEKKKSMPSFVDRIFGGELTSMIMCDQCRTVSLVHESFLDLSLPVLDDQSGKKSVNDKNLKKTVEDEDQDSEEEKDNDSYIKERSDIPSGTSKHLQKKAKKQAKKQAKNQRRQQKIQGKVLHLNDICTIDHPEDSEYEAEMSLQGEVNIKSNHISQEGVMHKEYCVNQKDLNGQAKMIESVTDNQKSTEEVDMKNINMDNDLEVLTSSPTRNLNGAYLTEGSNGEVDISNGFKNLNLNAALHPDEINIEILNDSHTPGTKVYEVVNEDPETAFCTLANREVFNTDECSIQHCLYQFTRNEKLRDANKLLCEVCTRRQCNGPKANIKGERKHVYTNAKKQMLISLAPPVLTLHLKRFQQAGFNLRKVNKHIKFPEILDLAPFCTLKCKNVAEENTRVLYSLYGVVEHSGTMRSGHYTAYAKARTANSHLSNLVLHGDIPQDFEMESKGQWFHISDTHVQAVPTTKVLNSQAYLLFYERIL
# Outline: as §1
structure (smiles),measurement,setting,value
Cc1c(C#N)c(NC(=O)CCl)n(Cc2ccco2)c1C,log2 ratio of Biotin-Ahx-Ub-VS probe labelling,OTUD6B,-0.163
same,log2 ratio of Biotin-Ahx-Ub-VS probe labelling,OTUD7B,-1.87 (active)
same,log2 ratio of Biotin-Ahx-Ub-VS probe labelling,PRPF8,0.194
same,log2 ratio of Biotin-Ahx-Ub-VS probe labelling,PSMD7,0.0239
same,log2 ratio of Biotin-Ahx-Ub-VS probe labelling,UCHL1,-1.43 (active)
same,log2 ratio of Biotin-Ahx-Ub-VS probe labelling,UCHL3,0.496
same,log2 ratio of Biotin-Ahx-Ub-VS probe labelling,UCHL5,-0.133
same,log2 ratio of Biotin-Ahx-Ub-VS probe labelling,USP10,-0.259
same,log2 ratio of Biotin-Ahx-Ub-VS probe labelling,USP15,-0.505
same,log2 ratio of Biotin-Ahx-Ub-VS probe labelling,USP16,-0.818
